Measurements: PubChem BioAssay
Results filed as inconclusive are left out. Calls of active or inactive are those of the source.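 How the source made its calls, unless noted: active means percent response above 42, roughly 3 SD of non-fluorescent test compounds; inactive means the rest.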

Columns and labels:
[1] = yeast TOR pathway RPL19A-GFP modulators, primary screen, cell-based, S. cerevisiae, multiplex flow cytometry (AID 1862; in the data active means percent of DMSO control GFP below about 86%;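 further: lower values mimic rapamycin by blocking the RPL19A rise seen in DMSO cells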); conditions: S. cerevisiae RPL19A-GFP strain, flow cytometry fluorescence, 3 h; at 10 µM; stronger effect = lower value
[2] = modulators of MEP2-GFP levels in yeast, primary screen, S. cerevisiae, multiplex flow cytometry (AID 1867;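 active means GFP response, as percent of the DMSO control, above the screen-wide mean plus 3 SD, about 139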;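 further: median GFP channel fluorescence of barcode-gated MEP2-GFP cells measured by flow cytometry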); conditions: S. cerevisiae MEP2-GFP strain, 3 h, at 10 µM, stronger effect = higher value, 100% means same as DMSO wells
[3] = modulators of CIT2-GFP expression in yeast, primary screen, S. cerevisiae, GFP fusion, multiplex flow cytometry (AID 1870;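 active means percent response above a set limit, the screen-wide mean plus 3 SD, cut at about 130% in these data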;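 further: barcoded CIT2-GFP strain pooled with four other GFP strains with rapamycin as positive control; median GFP fluorescence per well over plate mean of DMSO wells so 100% = DMSO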); conditions: 3 h, at 10 µM, stronger effect = higher value
[4] = modulators of LAP4-GFP expression in yeast, primary screen, S. cerevisiae, multiplex flow cytometry (AID 1873;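 active means GFP signal, as percent of the solvent control, above the screen mean plus 3 SD, about 149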); conditions: 3 h, at 10 µM, stronger effect = higher value
[5] = modulators of AGP1-GFP expression in yeast TOR pathway, primary screen, cell-based, multiplex flow cytometry, S. cerevisiae (AID 1887;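 active means GFP signal above the screen-wide mean plus 3 SD, that is over about 124.5% of the solvent control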;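 further: AGP1-GFP fusion strain of S. cerevisiae within a five-strain barcoded multiplex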); conditions: 3 h, at 10 µM, stronger effect = higher value
[6] = inhibitors of CD8+ T cell-vesicle binding, pilot screen, LFA-1/ICAM-1 modulator project, MLPCN validation set, flow cytometry (AID 2523;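 active means response below a set limit, under 55% cells CD8-positive and vesicle-bound, and CD8 cells' 90th-percentile brightness under 279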;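 on vesicle binding response: mean PE anti-B7-1 fluorescence of CD8+ cells relative to row control; 100% = QL9-loaded vesicles with DMSO vehicle in the same plate row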); conditions: 2C mouse CD8+ T cells, at 7 µM, stronger effect = lower value; double positive events: measured here: CD8+/vesicle+ event percentage
[7] = biological target: Integrin beta-1 (Homo sapiens) + Integrin alpha-4 (Homo sapiens) (UniProt P13612+P05556); experiment: inhibition of HUTS-21 binding to VLA-4, pilot screen, VLA-4 allosteric modulator project, U937 cells, HUTS-21 mAb, flow cytometry, validation set (AID 2674;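 active means inhibition above 50%, about 3 SD of the validation set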;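 further: antibody binding induced by the VLA-4 ligand LDV present at three times its Kd; 0% = LDV ligand with antibody and no compound and 100% = antibody without LDV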); conditions: HUTS-21 LIBS mAb binding, at 6.7 µM, stronger effect = higher value, binding induced by LDV ligand
Integrin beta-1 (Homo sapiens) + Integrin alpha-4 (Homo sapiens), sequence (P05556 whole entry, looked up): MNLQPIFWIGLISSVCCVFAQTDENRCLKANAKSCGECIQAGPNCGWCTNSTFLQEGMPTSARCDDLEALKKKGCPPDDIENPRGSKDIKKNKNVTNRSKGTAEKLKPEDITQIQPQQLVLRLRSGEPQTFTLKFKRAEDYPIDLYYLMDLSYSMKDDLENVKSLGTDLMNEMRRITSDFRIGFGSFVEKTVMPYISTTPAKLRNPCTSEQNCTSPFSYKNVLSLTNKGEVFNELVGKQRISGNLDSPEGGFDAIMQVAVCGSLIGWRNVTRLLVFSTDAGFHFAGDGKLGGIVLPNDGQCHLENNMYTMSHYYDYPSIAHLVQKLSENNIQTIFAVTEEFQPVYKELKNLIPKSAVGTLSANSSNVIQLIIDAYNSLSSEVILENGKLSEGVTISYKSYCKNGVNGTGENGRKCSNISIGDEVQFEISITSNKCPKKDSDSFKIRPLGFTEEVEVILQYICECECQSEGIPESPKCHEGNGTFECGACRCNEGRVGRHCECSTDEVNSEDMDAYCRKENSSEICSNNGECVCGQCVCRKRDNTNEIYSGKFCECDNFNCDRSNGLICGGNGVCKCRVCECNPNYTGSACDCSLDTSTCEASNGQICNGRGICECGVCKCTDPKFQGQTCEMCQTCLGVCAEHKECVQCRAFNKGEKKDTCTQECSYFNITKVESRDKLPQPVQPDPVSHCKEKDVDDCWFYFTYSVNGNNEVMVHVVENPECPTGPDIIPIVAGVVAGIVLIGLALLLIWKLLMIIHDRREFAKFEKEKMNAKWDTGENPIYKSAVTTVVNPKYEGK
Integrin beta-1 (Homo sapiens) + Integrin alpha-4 (Homo sapiens), sequence (P13612 whole entry, looked up): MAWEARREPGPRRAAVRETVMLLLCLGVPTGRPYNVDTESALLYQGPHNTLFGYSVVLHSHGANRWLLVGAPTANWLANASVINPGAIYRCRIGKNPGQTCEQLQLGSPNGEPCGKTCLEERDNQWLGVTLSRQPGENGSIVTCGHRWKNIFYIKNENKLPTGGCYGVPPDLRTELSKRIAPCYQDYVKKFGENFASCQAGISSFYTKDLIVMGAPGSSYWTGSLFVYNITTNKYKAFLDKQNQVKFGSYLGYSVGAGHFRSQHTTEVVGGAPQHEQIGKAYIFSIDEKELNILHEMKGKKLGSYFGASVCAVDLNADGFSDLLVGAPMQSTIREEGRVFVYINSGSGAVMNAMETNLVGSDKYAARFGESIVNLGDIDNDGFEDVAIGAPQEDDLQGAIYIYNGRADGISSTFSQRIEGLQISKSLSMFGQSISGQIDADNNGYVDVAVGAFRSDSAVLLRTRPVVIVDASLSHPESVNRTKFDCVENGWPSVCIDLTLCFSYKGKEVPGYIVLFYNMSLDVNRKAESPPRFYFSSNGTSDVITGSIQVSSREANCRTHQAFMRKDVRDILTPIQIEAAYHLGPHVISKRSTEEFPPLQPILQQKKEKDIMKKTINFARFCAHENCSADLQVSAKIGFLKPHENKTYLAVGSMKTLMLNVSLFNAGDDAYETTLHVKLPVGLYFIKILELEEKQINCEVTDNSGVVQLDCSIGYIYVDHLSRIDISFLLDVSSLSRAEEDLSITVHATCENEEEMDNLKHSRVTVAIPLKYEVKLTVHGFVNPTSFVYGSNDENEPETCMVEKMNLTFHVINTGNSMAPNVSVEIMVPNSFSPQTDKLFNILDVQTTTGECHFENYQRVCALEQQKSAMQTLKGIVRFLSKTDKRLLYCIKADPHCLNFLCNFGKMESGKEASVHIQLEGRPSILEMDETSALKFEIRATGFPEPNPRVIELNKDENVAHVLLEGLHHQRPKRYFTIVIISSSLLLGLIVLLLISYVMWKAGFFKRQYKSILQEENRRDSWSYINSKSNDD

[8] = superoxide lowering in aged yeast cells, pilot screen, validation compound set (AID 2706;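 active means superoxide response below 65% of plate, a cut near 3 SD across the whole screen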;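 further: yeast exposed to compound for one week at 30 degrees C before staining; 100% = mean of all compound wells on the same plate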); conditions: S. cerevisiae aging, superoxide DHE fluorescence; at 10 µM; stronger effect = lower value
[9] = biological target: Beta-adrenergic receptor kinase 1 (Homo sapiens) (UniProt P25098); experiment: GRK2 binders displacing RNA aptamer, biochemical, validation, human GRK2, bead flow cytometry (AID 488806;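 active means aptamer binding inhibition above 30%, about 3 SD of noise from non-fluorescent compounds; inactive means inhibition at or below 30%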); conditions: bead-bound GRK2, FAM-aptamer displacement, at 10 µM, stronger effect = higher value
Beta-adrenergic receptor kinase 1 (Homo sapiens), sequence (P25098 whole entry, looked up): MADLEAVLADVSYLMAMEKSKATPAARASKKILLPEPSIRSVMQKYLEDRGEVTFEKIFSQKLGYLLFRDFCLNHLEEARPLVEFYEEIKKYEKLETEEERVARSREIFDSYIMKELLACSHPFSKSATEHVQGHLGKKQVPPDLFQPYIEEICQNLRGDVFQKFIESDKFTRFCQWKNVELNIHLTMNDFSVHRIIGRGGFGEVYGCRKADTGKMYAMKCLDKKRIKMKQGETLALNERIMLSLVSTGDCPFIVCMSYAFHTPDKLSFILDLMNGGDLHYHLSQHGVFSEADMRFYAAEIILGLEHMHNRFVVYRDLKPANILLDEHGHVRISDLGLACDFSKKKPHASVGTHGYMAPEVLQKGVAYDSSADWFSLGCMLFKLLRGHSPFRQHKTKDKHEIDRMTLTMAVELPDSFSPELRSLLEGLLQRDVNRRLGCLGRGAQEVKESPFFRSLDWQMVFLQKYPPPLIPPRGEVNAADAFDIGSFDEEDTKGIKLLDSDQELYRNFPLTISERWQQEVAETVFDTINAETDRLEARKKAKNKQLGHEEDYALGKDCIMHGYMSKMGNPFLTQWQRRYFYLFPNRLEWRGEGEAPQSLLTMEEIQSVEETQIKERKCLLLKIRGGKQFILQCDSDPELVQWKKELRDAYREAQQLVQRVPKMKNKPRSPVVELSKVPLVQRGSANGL

[10] = biological target: Beta-2 adrenergic receptor (Homo sapiens) (UniProt P07550); experiment: beta2AR agonists driving receptor internalization, pilot screen, cell-based, FAP fluorogen, flow cytometry, validation set (AID 504459); conditions: Am2.2-beta2AR cells, FAP surface receptor flow cytometry; at 10 µM; stronger effect = higher value;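 further: agonist-driven loss of surface beta2AR via internalization measured by FAP dye flow cytometry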
Beta-2 adrenergic receptor (Homo sapiens), sequence (P07550 whole entry, looked up): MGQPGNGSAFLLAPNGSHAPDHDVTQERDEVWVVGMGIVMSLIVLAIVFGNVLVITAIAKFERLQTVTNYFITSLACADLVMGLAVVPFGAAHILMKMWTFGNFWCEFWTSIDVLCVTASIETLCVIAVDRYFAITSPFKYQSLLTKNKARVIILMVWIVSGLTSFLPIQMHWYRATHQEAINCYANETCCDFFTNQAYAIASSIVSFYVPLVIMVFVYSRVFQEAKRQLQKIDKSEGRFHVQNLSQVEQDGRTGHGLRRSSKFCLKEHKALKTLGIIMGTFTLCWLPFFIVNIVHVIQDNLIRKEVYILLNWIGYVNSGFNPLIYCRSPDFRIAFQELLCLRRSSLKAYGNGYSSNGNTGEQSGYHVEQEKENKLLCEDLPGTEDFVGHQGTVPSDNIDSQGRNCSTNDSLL

[11] = biological target: AP-2 complex subunit beta (Homo sapiens) (UniProt P63010); experiment: inhibitors of arrestin peptide binding to AP2, pilot screen, biochemical, validation set, GST-AP2 beads, flow cytometry (AID 504541;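 active means inhibition above 54%, about 3 SD of non-fluorescent compounds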;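 further: AP2 carries R879A mutation and is captured from E. coli lysate; bead-bound FITC arrestin peptide fluorescence measuring arrestin peptide binding to AP2; 0% = DMSO wells and 100% = excess unlabeled arrestin peptide control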); conditions: FITC arrestin peptide, at 10 µM, stronger effect = higher value, AP2 beta2 appendage fragment, R879A mutant
AP-2 complex subunit beta (Homo sapiens), sequence (P63010 whole entry, looked up, the tested form may be a part, one chain of several): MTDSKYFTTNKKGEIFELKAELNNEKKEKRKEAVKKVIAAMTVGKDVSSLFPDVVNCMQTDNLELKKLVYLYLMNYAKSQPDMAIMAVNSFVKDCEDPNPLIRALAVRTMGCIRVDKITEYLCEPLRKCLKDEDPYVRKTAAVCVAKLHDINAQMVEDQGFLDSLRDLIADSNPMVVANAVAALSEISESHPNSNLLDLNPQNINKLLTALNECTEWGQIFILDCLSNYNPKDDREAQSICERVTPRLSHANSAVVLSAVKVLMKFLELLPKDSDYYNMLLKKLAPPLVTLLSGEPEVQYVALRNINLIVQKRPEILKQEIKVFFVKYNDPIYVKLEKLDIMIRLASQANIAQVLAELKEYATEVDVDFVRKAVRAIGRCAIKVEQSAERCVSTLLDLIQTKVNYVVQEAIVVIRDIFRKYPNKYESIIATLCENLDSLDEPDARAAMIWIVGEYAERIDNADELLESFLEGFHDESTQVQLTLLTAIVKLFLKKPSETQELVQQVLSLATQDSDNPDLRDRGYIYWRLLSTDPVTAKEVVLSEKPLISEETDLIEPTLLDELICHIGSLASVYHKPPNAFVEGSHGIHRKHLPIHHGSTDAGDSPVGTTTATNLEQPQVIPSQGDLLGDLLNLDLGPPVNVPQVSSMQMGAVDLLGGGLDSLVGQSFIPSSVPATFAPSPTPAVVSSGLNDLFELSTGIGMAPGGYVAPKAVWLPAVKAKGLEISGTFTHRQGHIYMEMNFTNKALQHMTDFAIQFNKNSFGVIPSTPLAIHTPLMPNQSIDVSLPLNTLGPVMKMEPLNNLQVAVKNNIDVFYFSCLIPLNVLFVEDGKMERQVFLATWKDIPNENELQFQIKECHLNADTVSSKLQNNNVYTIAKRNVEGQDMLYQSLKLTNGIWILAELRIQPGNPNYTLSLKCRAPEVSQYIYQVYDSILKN

[12] = yeast V-ATPase proton transport modulators, S. cerevisiae, pHLuorin, HTS validation (AID 504600; in the data active means response above about 15%;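 further: plate controls were DMSO for no effect and reference compound for full effect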); conditions: S. cerevisiae pHLuorin cytosolic pH, at 10 µM, stronger effect = higher value
[13] = test system: anti-desmoglein-3 scFv antibody binding to human DSG3; experiment: inhibitors of anti-DSG3 scFv binding to DSG3, pilot screen, biochemical, validation compound set, bead-based, flow cytometry (AID 588368;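 active means binding below the plate cutoff, the plate median minus 3 SD, with a reading above zero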;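 further: signal is the median channel fluorescence of bead-bound GFP antibody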); conditions: Protein G beads, DSG3-Fc, scFv-GFP binding, at 10 µM, stronger effect = lower value
[14] = inhibitors of fungal efflux pumps CDR1, CDR2, MDR1, pilot screen, validation compound set, multiplex, phenotypic (AID 588506;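 active means efflux inhibition above 0.42, the validation set average plus 4 SD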;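 further: Nile Red retained in cells so higher fluorescence means more efflux inhibition; 0 = negative control wells and 1 = enniatin B 25 µM full block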); conditions: S. cerevisiae pump-expressing triplex, Nile Red efflux flow cytometry; at 10 µM; stronger effect = higher value; the pumps come from Candida albicans
[15] = biological target: ATP-binding cassette sub-family B member 6 (Homo sapiens) (UniProt Q9NP58); experiment: ABCB6 transporter inhibitors, pilot screen, K562-ABCB6 cells, flow cytometry, validation set (AID 588550;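 active means inhibition above the screen-wide mean plus 3 SD, about 51%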;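 further: 0% = DMSO wells and 100% = benzethonium chloride 70 µM positive control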); conditions: K562-ABCB6 porphyrin accumulation, 1 h, at 10 µM, stronger effect = higher value
ATP-binding cassette sub-family B member 6 (Homo sapiens), sequence (Q9NP58 whole entry, looked up): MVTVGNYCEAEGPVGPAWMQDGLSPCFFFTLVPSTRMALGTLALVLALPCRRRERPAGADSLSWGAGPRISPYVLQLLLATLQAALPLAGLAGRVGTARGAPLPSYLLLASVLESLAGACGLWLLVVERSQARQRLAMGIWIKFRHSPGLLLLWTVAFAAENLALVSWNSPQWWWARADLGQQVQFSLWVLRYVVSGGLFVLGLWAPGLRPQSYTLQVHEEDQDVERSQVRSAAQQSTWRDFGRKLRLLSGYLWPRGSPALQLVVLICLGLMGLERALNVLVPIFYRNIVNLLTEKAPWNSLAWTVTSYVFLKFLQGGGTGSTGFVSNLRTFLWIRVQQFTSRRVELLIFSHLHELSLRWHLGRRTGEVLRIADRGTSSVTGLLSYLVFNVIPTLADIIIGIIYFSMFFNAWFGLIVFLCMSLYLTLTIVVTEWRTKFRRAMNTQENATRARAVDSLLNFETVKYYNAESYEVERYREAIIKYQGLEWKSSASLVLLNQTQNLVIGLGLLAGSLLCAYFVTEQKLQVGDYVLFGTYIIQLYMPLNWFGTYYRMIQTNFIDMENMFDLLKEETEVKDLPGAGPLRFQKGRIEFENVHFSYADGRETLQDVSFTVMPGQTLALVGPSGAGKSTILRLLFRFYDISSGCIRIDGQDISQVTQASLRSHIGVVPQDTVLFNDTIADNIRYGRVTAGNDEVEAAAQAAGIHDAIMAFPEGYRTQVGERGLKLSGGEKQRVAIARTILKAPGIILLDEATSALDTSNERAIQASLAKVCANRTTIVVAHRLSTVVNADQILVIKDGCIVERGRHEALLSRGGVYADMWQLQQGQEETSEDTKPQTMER

[16] = promoters of myeloid differentiation in arrested cells, primary screen, cell-based, GFP/MAC1 double positive, flow cytometry, validation set (AID 588685;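 active means differentiation response of at least 50%, scaled between solvent and reference control, from cells with both markers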;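 further: compound exposure lasts four days before antibody staining and flow analysis; 0% = DMSO wells and 100% = 5 µM fulvestrant positive control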); conditions: ER-HoxA9 marrow cells, stronger effect = higher value, normalized: vehicle 0, fulvestrant 100

C[N+](C)(C)CCCCCCCCCC[N+](C)(C)C
70%: double positive events [6]
inactive: percent of DMSO control GFP [1] 94.4% | GFP response vs DMSO [2] 129% | percent response of DMSO control [3] 103% | GFP response vs DMSO [4] 77% | GFP response, % of DMSO [5] 87% | vesicle binding response [6] 208% | inhibition [7] 3.55% | superoxide response (% of plate) [8] 100% | aptamer binding inhibition [9] 5% | response [10] -10.3% | inhibition [11] -6.99% | response [12] 0.2% | binding (% of control) [13] 101% | efflux inhibition (fraction of control) [14] -0.56 | inhibition [15] 12% | differentiation response [16] 1.64%

CCOc1ccc2nc(S(N)(=O)=O)sc2c1
inactive: percent of DMSO control GFP [1] 101% | GFP response vs DMSO [2] 104% | percent response of DMSO control [3] 99.7% | GFP response vs DMSO [4] 100% | GFP response, % of DMSO [5] 103% | vesicle binding response [6] 103% | inhibition [7] 0.25% | superoxide response (% of plate) [8] 102% | aptamer binding inhibition [9] 5% | response [10] 3.56% | inhibition [11] -2.81% | response [12] -4.65% | binding (% of control) [13] 101% | efflux inhibition (fraction of control) [14] -0.29 | inhibition [15] 7% | differentiation response [16] -13.3%
55.1%: double positive events [6]

Cc1nc2cc3ccccc3cc2c(=O)[nH]1
60.4%: double positive events [6]
inactive: percent of DMSO control GFP [1] 102% | GFP response vs DMSO [2] 106% | percent response of DMSO control [3] 101% | GFP response vs DMSO [4] 104% | GFP response, % of DMSO [5] 96.6% | vesicle binding response [6] 160% | inhibition [7] -26.1% | superoxide response (% of plate) [8] 104% | aptamer binding inhibition [9] 6% | response [10] 9.81% | inhibition [11] -19.1% | response [12] 1.08% | binding (% of control) [13] 98% | efflux inhibition (fraction of control) [14] 0.07 | inhibition [15] -9% | differentiation response [16] -2.64%

Cc1ccc(S(=O)(=O)NC(C(=O)Oc2ccc3c(C(F)(F)F)cc(=O)oc3c2)c2ccccc2)cc1 (stereo not given)
inactive: percent of DMSO control GFP [1] 98.1% | GFP response vs DMSO [2] 102% | percent response of DMSO control [3] 100% | GFP response vs DMSO [4] 115% | GFP response, % of DMSO [5] 107% | vesicle binding response [6] 183% | inhibition [7] -6.23% | superoxide response (% of plate) [8] 106% | aptamer binding inhibition [9] -1% | response [10] 5.6% | response [12] -16.5% | binding (% of control) [13] 92.6% | efflux inhibition (fraction of control) [14] 0.12 | inhibition [15] -3% | differentiation response [16] 0.92%
active: inhibition [11] 59.2%
62.2%: double positive events [6]

CC(C)c1ccc(NC(=O)CNS(=O)(=O)c2ccc(F)cc2)cc1
inactive: percent of DMSO control GFP [1] 99.3% | GFP response vs DMSO [2] 107% | percent response of DMSO control [3] 101% | GFP response vs DMSO [4] 120% | GFP response, % of DMSO [5] 102% | vesicle binding response [6] 260% | inhibition [7] -3.16% | superoxide response (% of plate) [8] 114% | aptamer binding inhibition [9] -1% | response [10] -11.4% | inhibition [11] -6.24% | response [12] -3.77% | binding (% of control) [13] 100% | efflux inhibition (fraction of control) [14] -0.1 | inhibition [15] 1% | differentiation response [16] -13.6%
57.6%: double positive events [6]
